# Assays:
# Test in all cases: DAPPL (digital affinity profiling via proximity ligation, sequencing); 10 mM Tris-HCl pH 7.5, 50 mM NaCl, 1 mM DTT, 4% glycerol, room temperature, 30 min; GST-TFs on glutathione beads, 16-mer random dsDNA library, 0.1% formaldehyde crosslink after washing; high values mean tight binding
# FLI1 = target: T1, FLI1 (Homo sapiens, UniProt Q01543 1-452); details: protein: recombinant; tags: N-terminal GST; dsDNA, one strand shown
# T1 sequence: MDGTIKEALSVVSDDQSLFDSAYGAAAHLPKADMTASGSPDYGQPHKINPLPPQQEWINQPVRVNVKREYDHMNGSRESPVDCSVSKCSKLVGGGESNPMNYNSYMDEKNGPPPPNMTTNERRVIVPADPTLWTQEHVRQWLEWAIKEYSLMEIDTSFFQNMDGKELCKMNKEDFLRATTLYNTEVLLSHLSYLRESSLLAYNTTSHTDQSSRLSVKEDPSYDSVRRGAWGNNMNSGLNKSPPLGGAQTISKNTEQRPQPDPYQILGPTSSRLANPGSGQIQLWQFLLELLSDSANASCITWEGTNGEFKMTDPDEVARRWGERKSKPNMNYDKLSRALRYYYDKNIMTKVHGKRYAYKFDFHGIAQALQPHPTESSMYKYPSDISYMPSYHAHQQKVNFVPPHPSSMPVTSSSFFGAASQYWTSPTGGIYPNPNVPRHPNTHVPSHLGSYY
# How it was run: (§1)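 Human transcription factors were made in yeast as GST fusions, captured on glutathione beads and barcoded with DNA. With a tag-only sample included, the pool was incubated with 200 nmole of a random double-stranded 16-mer DNA library in Tris/NaCl/DTT/glycerol buffer at room temperature for 30 min, then crosslinked with 0.1% formaldehyde after washing, ligated by proximity, amplified and sequenced. For binding signal, each hexamer's read frequency for a factor is divided by its frequency for the tag-only sample.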
# ELK1 = target: T2, ELK1 (Homo sapiens, UniProt P19419 1-428); details: protein: recombinant; tags: N-terminal GST; dsDNA, one strand shown
# T2 sequence: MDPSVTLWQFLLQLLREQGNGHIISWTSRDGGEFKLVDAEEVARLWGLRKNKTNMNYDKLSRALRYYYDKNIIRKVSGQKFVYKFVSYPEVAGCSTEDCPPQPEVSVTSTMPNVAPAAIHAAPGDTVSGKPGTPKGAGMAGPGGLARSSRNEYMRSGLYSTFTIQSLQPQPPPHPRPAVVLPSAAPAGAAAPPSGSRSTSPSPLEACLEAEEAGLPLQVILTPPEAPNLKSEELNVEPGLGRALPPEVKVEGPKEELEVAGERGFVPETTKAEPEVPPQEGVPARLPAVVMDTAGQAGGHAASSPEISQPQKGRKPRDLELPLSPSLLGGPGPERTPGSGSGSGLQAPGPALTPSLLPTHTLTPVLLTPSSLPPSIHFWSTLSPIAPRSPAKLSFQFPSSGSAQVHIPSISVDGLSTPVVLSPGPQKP
# How it was run: as §1
# GABPA = target: T3, GABPA (Homo sapiens, UniProt Q06546 1-454); details: protein: recombinant; tags: N-terminal GST; dsDNA, one strand shown
# T3 sequence: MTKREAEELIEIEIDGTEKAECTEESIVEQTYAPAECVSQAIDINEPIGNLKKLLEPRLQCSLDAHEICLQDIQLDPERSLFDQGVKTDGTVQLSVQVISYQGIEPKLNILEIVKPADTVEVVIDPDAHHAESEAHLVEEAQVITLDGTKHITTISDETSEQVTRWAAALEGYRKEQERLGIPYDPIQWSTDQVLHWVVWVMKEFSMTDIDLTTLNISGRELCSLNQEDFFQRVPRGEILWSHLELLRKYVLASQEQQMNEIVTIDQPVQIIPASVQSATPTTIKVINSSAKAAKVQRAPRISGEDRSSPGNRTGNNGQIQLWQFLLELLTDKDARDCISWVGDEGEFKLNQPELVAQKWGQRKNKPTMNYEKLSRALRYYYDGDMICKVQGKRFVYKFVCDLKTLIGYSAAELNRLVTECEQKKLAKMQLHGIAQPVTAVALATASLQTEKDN
# How it was run: as §1
# ERG = target: T4, ERG (Homo sapiens, UniProt P11308 1-479); details: protein: recombinant; tags: N-terminal GST; dsDNA, one strand shown
# T4 sequence: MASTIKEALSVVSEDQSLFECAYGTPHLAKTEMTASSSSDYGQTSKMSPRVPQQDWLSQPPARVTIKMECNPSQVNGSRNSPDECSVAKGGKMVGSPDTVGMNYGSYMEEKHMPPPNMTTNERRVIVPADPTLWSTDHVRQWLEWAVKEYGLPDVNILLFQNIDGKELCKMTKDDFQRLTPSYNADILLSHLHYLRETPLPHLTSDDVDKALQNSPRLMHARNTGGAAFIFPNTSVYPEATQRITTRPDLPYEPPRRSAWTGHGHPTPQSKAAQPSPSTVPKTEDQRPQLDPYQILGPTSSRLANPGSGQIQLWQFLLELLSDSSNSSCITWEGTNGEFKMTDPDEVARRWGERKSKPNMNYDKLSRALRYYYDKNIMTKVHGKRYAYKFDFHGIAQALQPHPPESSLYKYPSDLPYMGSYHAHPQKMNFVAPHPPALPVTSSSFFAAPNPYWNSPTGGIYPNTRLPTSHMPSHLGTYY
# How it was run: as §1
# ELF1 = ELF1 (Homo sapiens, UniProt P32519 1-619); details: protein: recombinant; tags: N-terminal GST; dsDNA, one strand shown
# Chain of ELF1 (P32519 whole entry): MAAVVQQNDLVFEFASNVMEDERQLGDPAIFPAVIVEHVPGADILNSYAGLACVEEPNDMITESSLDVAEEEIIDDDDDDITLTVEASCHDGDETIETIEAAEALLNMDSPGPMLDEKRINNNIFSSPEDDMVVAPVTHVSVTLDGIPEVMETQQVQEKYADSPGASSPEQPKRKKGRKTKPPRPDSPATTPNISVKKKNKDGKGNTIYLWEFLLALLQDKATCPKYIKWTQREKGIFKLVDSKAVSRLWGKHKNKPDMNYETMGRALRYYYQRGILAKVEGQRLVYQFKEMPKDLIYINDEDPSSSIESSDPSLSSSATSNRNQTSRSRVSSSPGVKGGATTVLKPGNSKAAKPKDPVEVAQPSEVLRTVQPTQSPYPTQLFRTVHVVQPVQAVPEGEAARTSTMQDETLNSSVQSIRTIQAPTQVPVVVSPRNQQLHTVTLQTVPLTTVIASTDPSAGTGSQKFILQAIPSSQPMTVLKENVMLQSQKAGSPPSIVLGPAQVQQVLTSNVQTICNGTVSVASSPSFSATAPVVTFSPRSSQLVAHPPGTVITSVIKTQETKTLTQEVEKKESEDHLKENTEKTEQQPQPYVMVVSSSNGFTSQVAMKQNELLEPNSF
# How it was run: as §1
# EHF = target: T5, EHF (Homo sapiens, UniProt Q9NZC4 1-300); details: protein: recombinant; tags: N-terminal GST; dsDNA, one strand shown
# T5 sequence: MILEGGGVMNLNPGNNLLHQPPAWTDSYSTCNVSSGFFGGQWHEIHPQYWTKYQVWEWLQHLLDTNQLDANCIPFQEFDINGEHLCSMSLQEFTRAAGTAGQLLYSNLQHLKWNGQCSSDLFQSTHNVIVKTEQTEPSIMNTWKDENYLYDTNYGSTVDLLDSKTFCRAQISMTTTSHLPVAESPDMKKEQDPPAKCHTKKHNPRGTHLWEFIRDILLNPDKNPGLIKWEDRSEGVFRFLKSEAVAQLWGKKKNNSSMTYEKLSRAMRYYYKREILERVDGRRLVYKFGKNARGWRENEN
# How it was run: as §1
# SPI1 = SPI1 (Homo sapiens, UniProt P17947 1-270); details: protein: recombinant; tags: N-terminal GST; dsDNA, one strand shown
# How it was run: as §1
# SPIB = SPIB (Homo sapiens, UniProt Q01892 1-262); details: protein: recombinant; tags: N-terminal GST; dsDNA, one strand shown
# Chain of SPIB (Q01892 whole entry): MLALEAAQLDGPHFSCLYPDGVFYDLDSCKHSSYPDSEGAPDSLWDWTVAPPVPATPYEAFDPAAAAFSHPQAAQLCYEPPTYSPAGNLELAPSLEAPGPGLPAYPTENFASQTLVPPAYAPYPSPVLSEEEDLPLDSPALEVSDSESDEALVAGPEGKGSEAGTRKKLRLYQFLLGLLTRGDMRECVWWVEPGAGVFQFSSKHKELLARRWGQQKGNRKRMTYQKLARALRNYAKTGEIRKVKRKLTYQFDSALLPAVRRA
# How it was run: as §1
# FEV = target: T6, FEV (Homo sapiens, UniProt Q99581 1-238); details: protein: recombinant; tags: N-terminal GST; dsDNA, one strand shown
# T6 sequence: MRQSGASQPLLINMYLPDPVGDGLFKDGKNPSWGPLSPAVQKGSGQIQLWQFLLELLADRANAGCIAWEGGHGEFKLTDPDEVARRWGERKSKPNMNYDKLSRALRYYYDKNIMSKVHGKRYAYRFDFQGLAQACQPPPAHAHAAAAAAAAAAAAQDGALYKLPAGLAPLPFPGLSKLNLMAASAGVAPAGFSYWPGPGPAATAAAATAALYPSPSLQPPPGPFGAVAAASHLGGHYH
# How it was run: as §1
# ETV5 = ETV5 (Homo sapiens, UniProt P41161 1-510); details: protein: recombinant; tags: N-terminal GST; dsDNA, one strand shown
# Chain of ETV5 (P41161 whole entry): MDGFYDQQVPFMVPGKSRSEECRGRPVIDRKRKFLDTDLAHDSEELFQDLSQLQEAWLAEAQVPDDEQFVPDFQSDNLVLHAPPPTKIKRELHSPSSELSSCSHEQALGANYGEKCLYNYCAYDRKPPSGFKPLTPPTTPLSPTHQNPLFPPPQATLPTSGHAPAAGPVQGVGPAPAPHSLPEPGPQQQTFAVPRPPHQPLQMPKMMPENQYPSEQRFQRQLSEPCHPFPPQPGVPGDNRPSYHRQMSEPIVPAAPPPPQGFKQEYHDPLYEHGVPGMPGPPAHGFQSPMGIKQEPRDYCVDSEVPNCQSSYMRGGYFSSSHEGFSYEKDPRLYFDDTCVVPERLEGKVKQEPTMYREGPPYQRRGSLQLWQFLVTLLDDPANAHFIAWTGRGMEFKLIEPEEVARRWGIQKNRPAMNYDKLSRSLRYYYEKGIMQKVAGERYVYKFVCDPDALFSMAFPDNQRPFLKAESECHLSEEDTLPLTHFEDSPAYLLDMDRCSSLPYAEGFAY
# How it was run: as §1
# HSF1 = HSF1 (Homo sapiens, UniProt Q00613 1-529); details: protein: recombinant; tags: N-terminal GST; chain copies: 3; dsDNA, one strand shown
# Chain of HSF1 (Q00613 whole entry): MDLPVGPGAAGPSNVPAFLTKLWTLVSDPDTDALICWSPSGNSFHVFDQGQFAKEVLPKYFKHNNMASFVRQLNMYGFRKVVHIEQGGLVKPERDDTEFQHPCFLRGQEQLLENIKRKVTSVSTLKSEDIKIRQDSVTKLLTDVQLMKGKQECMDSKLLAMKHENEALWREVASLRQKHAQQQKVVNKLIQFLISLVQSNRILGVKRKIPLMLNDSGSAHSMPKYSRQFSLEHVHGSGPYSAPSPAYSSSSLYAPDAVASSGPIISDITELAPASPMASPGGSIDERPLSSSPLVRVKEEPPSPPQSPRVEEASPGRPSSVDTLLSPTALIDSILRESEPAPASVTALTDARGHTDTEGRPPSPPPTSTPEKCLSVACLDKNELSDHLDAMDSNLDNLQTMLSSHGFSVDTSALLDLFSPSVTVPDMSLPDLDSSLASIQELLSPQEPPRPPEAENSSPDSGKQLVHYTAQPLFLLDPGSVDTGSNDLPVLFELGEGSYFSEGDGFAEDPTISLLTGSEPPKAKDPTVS
# How it was run: as §1
# SPIC = target: T7, SPIC (Homo sapiens, UniProt Q8N5J4 1-248); details: protein: recombinant; tags: N-terminal GST; dsDNA, one strand shown
# T7 sequence: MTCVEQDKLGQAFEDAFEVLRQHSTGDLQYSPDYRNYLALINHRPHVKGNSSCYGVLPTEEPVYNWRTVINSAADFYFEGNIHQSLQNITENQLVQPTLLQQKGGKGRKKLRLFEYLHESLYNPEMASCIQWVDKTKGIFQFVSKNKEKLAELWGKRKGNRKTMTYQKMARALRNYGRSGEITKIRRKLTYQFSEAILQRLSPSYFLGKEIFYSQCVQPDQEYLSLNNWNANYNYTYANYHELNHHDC
# How it was run: as §1
# ELF4 = ELF4 (Homo sapiens, UniProt Q99607 1-663); details: protein: recombinant; tags: N-terminal GST; dsDNA, one strand shown
# Chain of ELF4 (Q99607 whole entry): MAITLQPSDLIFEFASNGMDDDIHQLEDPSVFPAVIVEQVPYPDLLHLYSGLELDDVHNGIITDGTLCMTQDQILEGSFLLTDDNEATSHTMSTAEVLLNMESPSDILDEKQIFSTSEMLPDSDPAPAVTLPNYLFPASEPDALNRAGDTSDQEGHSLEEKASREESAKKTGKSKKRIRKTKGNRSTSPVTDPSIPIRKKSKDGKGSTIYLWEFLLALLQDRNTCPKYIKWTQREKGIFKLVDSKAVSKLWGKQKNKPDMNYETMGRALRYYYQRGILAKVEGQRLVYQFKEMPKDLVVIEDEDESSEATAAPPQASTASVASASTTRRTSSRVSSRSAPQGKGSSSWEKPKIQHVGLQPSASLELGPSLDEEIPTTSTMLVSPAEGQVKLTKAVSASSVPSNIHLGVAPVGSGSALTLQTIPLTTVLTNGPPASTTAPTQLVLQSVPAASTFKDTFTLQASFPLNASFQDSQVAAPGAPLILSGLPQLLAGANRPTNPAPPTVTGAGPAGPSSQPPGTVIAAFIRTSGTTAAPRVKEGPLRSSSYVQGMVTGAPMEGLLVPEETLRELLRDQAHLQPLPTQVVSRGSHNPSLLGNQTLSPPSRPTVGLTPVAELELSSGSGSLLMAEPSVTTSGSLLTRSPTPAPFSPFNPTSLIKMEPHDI
# How it was run: as §1
# ELK4 = target: T8, ELK4 (Homo sapiens, UniProt P28324-2 1-405); details: protein: recombinant; tags: N-terminal GST; dsDNA, one strand shown
# T8 sequence: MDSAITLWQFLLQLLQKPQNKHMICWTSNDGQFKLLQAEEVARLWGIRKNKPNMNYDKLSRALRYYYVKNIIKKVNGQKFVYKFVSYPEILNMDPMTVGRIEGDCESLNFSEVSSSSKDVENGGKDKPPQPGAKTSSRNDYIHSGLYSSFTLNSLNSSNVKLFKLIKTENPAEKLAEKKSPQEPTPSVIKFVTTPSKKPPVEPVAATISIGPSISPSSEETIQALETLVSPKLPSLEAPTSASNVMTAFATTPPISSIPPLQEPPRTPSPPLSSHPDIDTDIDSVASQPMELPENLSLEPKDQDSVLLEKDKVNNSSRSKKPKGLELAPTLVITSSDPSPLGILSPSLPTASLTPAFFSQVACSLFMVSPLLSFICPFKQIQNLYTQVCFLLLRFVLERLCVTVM
# How it was run: as §1
# ETV2 = target: T9, ETV2 (Homo sapiens, UniProt O00321 1-342); details: protein: recombinant; tags: N-terminal GST; dsDNA, one strand shown
# T9 sequence: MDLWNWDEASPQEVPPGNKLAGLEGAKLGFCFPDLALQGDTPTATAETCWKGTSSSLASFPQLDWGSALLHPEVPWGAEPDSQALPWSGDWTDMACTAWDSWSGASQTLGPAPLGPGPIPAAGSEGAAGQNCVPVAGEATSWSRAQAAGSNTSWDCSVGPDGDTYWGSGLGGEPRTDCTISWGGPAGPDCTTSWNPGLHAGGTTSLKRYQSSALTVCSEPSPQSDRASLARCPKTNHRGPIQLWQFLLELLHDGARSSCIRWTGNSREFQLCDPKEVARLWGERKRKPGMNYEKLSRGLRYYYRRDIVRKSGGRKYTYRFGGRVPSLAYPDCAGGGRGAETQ
# How it was run: as §1
# ELF3 = target: T10, ELF3 (Homo sapiens, UniProt P78545 1-371); details: protein: recombinant; tags: N-terminal GST; dsDNA, one strand shown
# T10 sequence: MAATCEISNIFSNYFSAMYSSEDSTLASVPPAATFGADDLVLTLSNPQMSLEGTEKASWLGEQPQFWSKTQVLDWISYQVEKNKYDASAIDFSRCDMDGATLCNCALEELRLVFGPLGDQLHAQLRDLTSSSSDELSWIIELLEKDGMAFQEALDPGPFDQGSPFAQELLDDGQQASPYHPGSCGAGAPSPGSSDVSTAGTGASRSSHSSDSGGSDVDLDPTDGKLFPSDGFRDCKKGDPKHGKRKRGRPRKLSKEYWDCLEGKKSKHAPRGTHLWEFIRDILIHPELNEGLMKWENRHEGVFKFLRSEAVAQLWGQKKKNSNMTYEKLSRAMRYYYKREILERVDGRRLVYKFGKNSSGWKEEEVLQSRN
# How it was run: as §1
# CRX = CRX (Homo sapiens, UniProt O43186 1-299); details: protein: recombinant; tags: N-terminal GST; dsDNA, one strand shown
# Chain of CRX (O43186 whole entry): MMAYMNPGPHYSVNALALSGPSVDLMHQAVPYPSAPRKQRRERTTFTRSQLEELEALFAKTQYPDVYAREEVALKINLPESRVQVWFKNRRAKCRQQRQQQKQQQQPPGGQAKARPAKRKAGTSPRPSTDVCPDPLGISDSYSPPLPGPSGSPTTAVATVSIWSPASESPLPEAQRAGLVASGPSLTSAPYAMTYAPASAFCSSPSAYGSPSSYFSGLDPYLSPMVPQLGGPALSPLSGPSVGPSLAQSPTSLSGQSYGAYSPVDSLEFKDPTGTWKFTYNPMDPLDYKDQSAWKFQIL
# How it was run: as §1
# ETV1 = ETV1 (Homo sapiens, UniProt P50549 1-477); details: protein: recombinant; tags: N-terminal GST; dsDNA, one strand shown
# Chain of ETV1 (P50549 whole entry): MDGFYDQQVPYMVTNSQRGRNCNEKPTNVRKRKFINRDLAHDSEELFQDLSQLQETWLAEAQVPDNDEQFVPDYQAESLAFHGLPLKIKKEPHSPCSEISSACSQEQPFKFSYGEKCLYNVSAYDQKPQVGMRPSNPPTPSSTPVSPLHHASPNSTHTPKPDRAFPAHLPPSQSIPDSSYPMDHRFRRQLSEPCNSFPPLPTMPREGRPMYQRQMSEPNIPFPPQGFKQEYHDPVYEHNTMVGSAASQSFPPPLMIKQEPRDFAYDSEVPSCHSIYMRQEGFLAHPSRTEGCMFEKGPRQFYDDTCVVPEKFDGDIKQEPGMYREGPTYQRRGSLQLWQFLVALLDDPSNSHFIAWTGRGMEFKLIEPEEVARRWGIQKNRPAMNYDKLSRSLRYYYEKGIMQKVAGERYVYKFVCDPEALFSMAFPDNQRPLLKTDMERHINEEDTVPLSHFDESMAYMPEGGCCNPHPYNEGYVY
# How it was run: as §1
sequence,measurement,setting,value
AAAAGG,binding signal,FLI1,"1.1 fold enrichment (6-mer frequency, TF over GST control)"
same,binding signal,ELK1,"1.05 fold enrichment (6-mer frequency, TF over GST control)"
same,binding signal,GABPA,"1.25 fold enrichment (6-mer frequency, TF over GST control)"
same,binding signal,ERG,"1.13 fold enrichment (6-mer frequency, TF over GST control)"
same,binding signal,ELF1,"1.1 fold enrichment (6-mer frequency, TF over GST control)"
same,binding signal,EHF,"1.1 fold enrichment (6-mer frequency, TF over GST control)"
same,binding signal,SPI1,"1.48 fold enrichment (6-mer frequency, TF over GST control)"
same,binding signal,SPIB,"1.1 fold enrichment (6-mer frequency, TF over GST control)"
same,binding signal,FEV,"1.06 fold enrichment (6-mer frequency, TF over GST control)"
same,binding signal,ETV5,"1.17 fold enrichment (6-mer frequency, TF over GST control)"
same,binding signal,HSF1,"1.05 fold enrichment (6-mer frequency, TF over GST control)"
same,binding signal,SPIC,"1.18 fold enrichment (6-mer frequency, TF over GST control)"
same,binding signal,ELF4,"1.1 fold enrichment (6-mer frequency, TF over GST control)"
same,binding signal,ELK4,"1 fold enrichment (6-mer frequency, TF over GST control)"
same,binding signal,ETV2,"1.12 fold enrichment (6-mer frequency, TF over GST control)"
same,binding signal,ELF3,"1.2 fold enrichment (6-mer frequency, TF over GST control)"
same,binding signal,CRX,"1.04 fold enrichment (6-mer frequency, TF over GST control)"
same,binding signal,ETV1,"1.19 fold enrichment (6-mer frequency, TF over GST control)"
